Laboratory results: ChEMBL document CHEMBL4513216, “Probing the Open Global Health Chemical Diversity Library for Multistage-Active Starting Points for Next-Generation Antimalarials” (ACS Infect Dis, 2020)
Screen size: about 69,000 compounds; about 8,600 (12%) showed an effect of 50% or more. Only a selection was taken, and strong results are over-represented in it overall.

The compounds below were run on Plasmodium berghei (assay: Screen against P. berghei liver stage (PbLuc), transformed with Luciferase, at 10uM). Details: tested at 10 uM.
Type: functional, HepG2

Structure (SMILES) | INHIBITION [%]
CCC(C(=O)Nc1ccc2c(C)n[nH]c2c1)N1CCCC1=O (configuration not stated) | 53.6
Fc1ccc(CN2C[C@@H]3OCCN(CCN4CCCC4)[C@@H]3C2)cc1 | 11.3
CC(=O)Nc1nc(C(=O)Nc2ccc(N3CCCCC3)nc2)cs1 | 78.1
Cc1ccc2oc([C@H]3CCN(Cc4ccccc4)C3)nc2c1 | 22.3
CCN(CC)S(=O)(=O)NCC1COc2ccccc2O1 (configuration not stated) | 36.9
Cc1nn(CCO)c(C)c1CNC1CCCCc2ccccc21 (configuration not stated) | 17.8
COc1ccc(F)c(CN2CCCC(O)(CNC3CCCCC3)C2=O)c1 (configuration not stated) | 4.48
Cc1cc(CN2CCCC(Cn3cncn3)C2)on1 (configuration not stated) | 35.3
NCC(c1ccccc1)N1CCc2sccc2C1 (configuration not stated) | -41.8
CC1CCN(c2ccc(=O)n(CC(=O)N(C)Cc3ccccc3)n2)CC1 | -17.1
CCS(=O)(=O)N1CCC2(CCCN(c3ncc(F)cn3)C2)C1 (configuration not stated) | 55.5
O=C1NC2(CCN(CC(=O)N3CCOCC3)CC2)Nc2ccc(Br)cc21 | 23.89
CCSc1cc(C(=O)NCC(C)(C)N(C)C)ccn1 | 15.7
CCOc1ccc2nc(CN3CCC(CNC(C)=O)C3)ccc2c1 (configuration not stated) | 51.5
Cc1nc(Nc2ncccn2)cc(C2CCCN2C(C)C)n1 (configuration not stated) | -0.902
Cc1nc(C)c(C(=O)NCCNc2ncccn2)s1 | 38.8
O=C(NCCn1ccc(-c2ccccn2)n1)c1ccncc1 | 31.2
CCSCCC(=O)NS(=O)(=O)c1ccc2c(c1)OCCO2 | 41.9
OC1CCN(c2ccc(CNc3nc4ccccc4o3)cc2F)CC1 | -37.7
CN(C)C(=O)CNC(=O)c1cc2c(s1)CCN2S(C)(=O)=O | 26.3
CCC(=O)N1CCC2(CC1)C(=O)N(C)CCN2Cc1csc(C)n1 | 13.6
COc1ccc(CCNC(=O)C(C)Nc2cc(C)ccc2C)cc1 (configuration not stated) | 44.9

Structure (SMILES) | INHIBITION [%]
Cc1cc(=O)[nH]c(-n2nc(C)c(CCC(=O)NCc3ccco3)c2C)n1 | 6.09
CN(C)Cc1cccc(-c2cccnc2C(=O)NCc2ccccn2)c1 | 14.85
CO[C@H]1CN(C(=O)c2ccc[nH]2)[C@@H]2COC[C@H]12 | -29
Cc1cc(C(F)(F)F)nn1CCNC(=O)C(C)n1ccnc1C(C)C (configuration not stated) | 85.5
O=C(Nc1cccc(F)c1)C1=NOC2(CCNCC2)C1 | -2.41
Cc1oc(-c2ccsc2)nc1CN1CC[C@@H]2CCCC[C@H]2C1 | 28.4
Cc1ccc(S(=O)(=O)n2ccn(C(=O)CC(C)C)c2=O)cc1 | 40
CC(C)CCn1ccc(NC(=O)N2CCCC2CN2CCOCC2)n1 (configuration not stated) | -0.551
Cc1cnccc1NCCNC(=O)[C@H]1CNC[C@H](C(=O)N2CCCC2)C1 | 15.9
OC1(CNC2CCN(c3ccccn3)CC2)CCc2ccccc21 (configuration not stated) | 7.31
Cc1cc(-c2nn(C)c(Cl)c2CN2CCC3(CC2)[C@H](O)C[C@@H]3O)no1 | 50.3
C[C@@H]1C[C@H](C(F)(F)F)n2nc(C3CCN(S(C)(=O)=O)CC3)cc2N1 | 1.5
COC(=O)N1CCCC(C(=O)NCCc2c[nH]c3cc(C)ccc23)C1 (configuration not stated) | 47.9
COCC(=O)N1CCC2(CC1)CC(OC)CO2 (configuration not stated) | 70.4
CC(NC(=O)N1CCC1)c1ccc(S(C)(=O)=O)cc1 (configuration not stated) | 18.4
Cc1ccoc1C(=O)NCC(c1ccccc1Cl)N1CCOCC1 (configuration not stated) | 30.5
COc1ccc(CC(=O)NCCNS(=O)(=O)c2ccc(C)cc2)cc1 | -57.5
COCCN1CCCCC12CC(=O)N(c1cccc(C#N)c1)C2 (configuration not stated) | 61.1
CCn1cc2c(n1)CN(CC1CC1)CC2COCC1CC1 (configuration not stated) | 19.3
Cc1cc(C)n(C2CCN(S(=O)(=O)N3CCC(C)CC3)CC2)n1 | 19.3
Cc1nc(CSCCC(=O)NCc2ccncc2)cs1 | -4.94
Cc1cccn2cc(CNS(=O)(=O)N3CCOCC3)nc12 | 19.8

Structure (SMILES) | INHIBITION [%]
Cc1ccc(CN2CCC3(CC2)C(=O)NCCN3CC2CC2)o1 | 89.3
Cc1cc2c(N3CCC(N(C)Cc4nccs4)CC3)ncnc2s1 | 87.5
CCCN(Cc1ccccc1O)C(=O)Nc1cnn(CCOC)c1 | 59.7
CN(Cc1cccc(F)c1)Cc1nc2c(cnn2C)c(=O)[nH]1 | 23.7
CC(C)CC1SCC(=O)Nc2c1cnn2C1CCCC1 (configuration not stated) | -37.2
COc1ccc(CN2C[C@@H]3OCCN(CCN4CCCC4)[C@@H]3C2)cc1 | 82.3
CCN(CC)CC1CCN(C(=O)CCn2cccn2)CC1 | 17.15
CS(=O)(=O)NC1CCCN(C(=O)Nc2cccnc2)C1 (configuration not stated) | 37.3
CCOCCC(=O)Nc1cccc(Cl)c1C(N)=O | -39.2
NC(=O)C1(Cc2ccccc2-c2cncnc2)CCCNC1 (configuration not stated) | 12.915
CC(C)c1ncc(CN2CCOC(C(=O)Nc3ccccc3)C2)cn1 (configuration not stated) | 6.32
Cc1ccccc1CN(CCN(C)C)Cc1ccc(C(=O)O)cc1 | -4.37
O=C(O)c1ccccc1-c1ccc(CNC(=O)C2CCOCC2)cc1 | 56.6
CCS(=O)(=O)CCNCc1cc(O)c2cc(C)cc(C)c2n1 | 45.8
CN1CCCCC12CCN(c1nncs1)CC2 | -0.804
Cc1n[nH]c(C)c1CCC(=O)NCC1CCCN(C2CCCC2)C1 (configuration not stated) | 38.6
COC(=O)CC(NC(=O)c1cc(OC)c2c(c1)OCCO2)c1cccs1 (configuration not stated) | 29.4
O=S(=O)(c1ccccc1)N1CCC2(CCCN2Cc2cccnc2)C1 (configuration not stated) | 55.5
CN(C)CCn1c(=O)oc2ccc(NC(=O)c3cc(Cl)c[nH]3)cc21 | -31.6
O=C(c1ccc(F)cc1)N1CCN2C[C@H](OCc3cccnc3)C[C@H]2C1 | 82.3
CNCc1n[nH]c(=O)n1-c1cccc(Cl)c1Cl | 25.1
CC(C)NC(=O)c1ccc2c(c1)C1(CCN(C(C)C)CC1)C(=O)N2 | -25.1

Structure (SMILES) | INHIBITION [%]
Cc1nc(-c2ccoc2)n(CC(=O)NCC(C)C)c1C | -8.28
Cc1csc(N2CCN(CC(=O)NC3CCOCC3)CC2C)n1 (configuration not stated) | 45.6
CN(C)CCNc1cc(-c2ccccc2C(N)=O)c2cc[nH]c2n1 | 15.8
FC(F)(F)c1nc(NC2CCCCC2)c2ccccc2n1 | 88.4
Nc1cc(CCC2CN(Cc3ccc(C(=O)O)cc3)CCO2)ccn1 (configuration not stated) | 32.8
CS(=O)(=O)N[C@@H]1CCN(Cc2cccnc2)[C@H]1Cc1ccccc1 | 52
O=C(c1cccc(F)c1)N1CCN2C[C@H](OCc3cccnc3)C[C@H]2C1 | 17.1
Cc1cc(CN(Cc2ccccc2)CC(O)c2cccs2)on1 (configuration not stated) | 30.3
CC1CCN(C(=O)c2cnn3c(-c4ccco4)ccnc23)CC1 | -82.6
Cn1nc(-c2ccccc2)c(Br)c1C(=O)O | 36.9
Cc1ccc(C(=O)N2CCC3(CCCC3)CC2)c(=O)[nH]1 | 37.1
CCO[C@@H]1C[C@H]2CN(Cc3ccc(C)o3)CCN2C1 | -37.9
Cc1nn(C)c(C)c1C(=O)N1CCN(c2ccncc2Cl)CC1 | 43.9
CC(SCCS(C)(=O)=O)c1nc(Cc2ccc(F)cc2)no1 (configuration not stated) | 12.4
COCCCNC(=O)NCc1cccn1Cc1ccccc1C | 60.7
O=C([C@@H]1C[C@@H]2CCN(c3cccc(F)c3)C[C@H]2O1)N1CCCC1 | 42.1
O=C1NCCCCC1NC(=O)N1CCCc2cc(F)ccc21 (configuration not stated) | 58.9
c1ccc(-c2nc3c(c(NCc4nnc5n4CCC5)n2)CCNC3)cc1 | 39.4
Cc1csc(N2CCN(Cc3ccccn3)CC2)n1 | 34.2
CCOCCN(CCOCC)c1nc(C)nc2sccc12 | 69.7
CCS(=O)(=O)N1CCC2(CC1)CCn1c(-c3cnn(C)c3)cnc12 | -65.4
Cc1ccc(C2(O)CCN(C(=O)Cn3cc(C)c(=O)[nH]c3=O)CC2)nc1 | 30.9

Structure (SMILES) | INHIBITION [%]
CC(=O)NCc1cc2n(n1)CCN(Cc1cccc(Cl)c1Cl)C2 | -26.8
CC(CNC(=O)CCc1ccco1)N1CCc2sccc2C1 (configuration not stated) | 42.5
O=C(Cc1ccsc1)N1C[C@@H]2OCCN(c3cnccn3)[C@@H]2C1 | 52.3
Cc1nc(CCNC(=O)N2CCC(Cc3cnn(C)c3)C2)cs1 (configuration not stated) | -4.74
CN1CCCN(c2nccc(-c3c[nH]nc3C3CCCCC3)n2)CC1 | 68.9
CC(=O)Nc1ncc(-c2ccc(C)cc2)[nH]1 | 45.5
CN1CCOC(CN(C(=O)CCc2ccco2)c2nccs2)C1 (configuration not stated) | 43.3
CC1CN(C)CCN1C(=O)c1ccn(-c2ccccc2Cl)n1 (configuration not stated) | -25.6
O=C(c1ccc(Cl)cc1F)N1CCC(Cn2cc(CO)nn2)CC1 | 6.67
CCNC(c1ccc(C(C)C)cc1)c1cccnc1 (configuration not stated) | 8.64
CC(NCc1ccc(OCC(N)=O)cc1)c1ccc(Cl)c(Cl)c1 (configuration not stated) | -6.91
O=C(NCC1Cn2nnc(-c3ccccc3)c2CO1)c1ccc[nH]1 (configuration not stated) | -29
O=C(NCc1cccs1)[C@@H]1CC[C@@H]2[C@@H](CCN2C2CCOCC2)O1 | 27.6
c1cnnc(N[C@@H]2CC[C@@H]3CN(Cc4c[nH]c5ccccc45)C[C@@H]32)c1 | 31.6
O=S(=O)(C1CC1)N1CCO[C@@H]2CC(COCc3cccnc3)C[C@H]21 (some centres not stated) | 34.5
COCC(=O)Nc1ccnn1-c1ccc(Cl)cc1 | 64.3
CN(C)CCN1CCOCC12CCN(C(=O)C1CC1)CC2 | 6.55
Cc1nc(CN2CCCC(NCCCOc3ccc(F)cc3)C2)no1 (configuration not stated) | 19.4
CCN1CCN(Cc2nc(CC(C)C)no2)CC1 | 16.45
